# Screening data: PubChem BioAssay, National Center for Advancing Translational Sciences (NCATS)
# Hits are enriched below; roughly 11% of the tested compounds scored in any of these assays.
# hNpr1 antagonist = antagonists of human natriuretic peptide receptor Npr1; P16066; HEK293 hNpr1 GloSensor cGMP, ANP-stimulated luminescence; Potency, µM (series often up to 46.3 µM), inactives show at the highest dose activity change, negative = inhibition, usual class: inhibitors; actives 1.6% (n = 76,000); calls by dose curve; note: % is set by controls: 0 for no effect and ±100 for the full control effect; nearly all actives have a fitted effect of over 60% in size
# Target sequence (P16066 whole entry, looked up): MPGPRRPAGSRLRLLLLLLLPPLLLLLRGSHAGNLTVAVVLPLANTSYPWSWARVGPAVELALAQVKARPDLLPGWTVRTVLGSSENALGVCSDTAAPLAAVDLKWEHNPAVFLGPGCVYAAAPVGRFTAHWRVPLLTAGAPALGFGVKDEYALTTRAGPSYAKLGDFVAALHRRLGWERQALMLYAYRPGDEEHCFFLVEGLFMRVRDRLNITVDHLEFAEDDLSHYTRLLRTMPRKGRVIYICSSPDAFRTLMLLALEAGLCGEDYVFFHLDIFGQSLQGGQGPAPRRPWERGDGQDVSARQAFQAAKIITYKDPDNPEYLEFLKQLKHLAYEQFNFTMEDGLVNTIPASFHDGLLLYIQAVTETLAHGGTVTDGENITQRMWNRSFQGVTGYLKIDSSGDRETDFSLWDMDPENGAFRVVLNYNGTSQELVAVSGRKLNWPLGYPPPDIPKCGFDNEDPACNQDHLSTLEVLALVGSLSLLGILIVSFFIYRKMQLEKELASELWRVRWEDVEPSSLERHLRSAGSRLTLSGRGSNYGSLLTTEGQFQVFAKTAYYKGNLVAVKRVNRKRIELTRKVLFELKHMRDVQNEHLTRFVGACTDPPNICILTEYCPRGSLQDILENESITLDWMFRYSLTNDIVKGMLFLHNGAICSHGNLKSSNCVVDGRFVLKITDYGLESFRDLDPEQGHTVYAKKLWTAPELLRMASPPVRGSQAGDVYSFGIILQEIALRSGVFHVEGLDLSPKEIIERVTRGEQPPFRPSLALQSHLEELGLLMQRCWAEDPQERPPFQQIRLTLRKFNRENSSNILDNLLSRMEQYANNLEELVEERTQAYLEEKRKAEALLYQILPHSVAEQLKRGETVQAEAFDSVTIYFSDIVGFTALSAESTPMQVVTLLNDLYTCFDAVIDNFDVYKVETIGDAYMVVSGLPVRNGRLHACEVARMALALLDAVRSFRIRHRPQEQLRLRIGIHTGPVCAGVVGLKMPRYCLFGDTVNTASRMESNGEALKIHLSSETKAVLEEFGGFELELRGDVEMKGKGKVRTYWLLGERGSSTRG
#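 HEK293 cells stably expressing human Npr1 and cGMP GloSensor pGS-40F, loaded 2 h with 2% GloSensor reagent, given compound 30 min at room temperature. Luminescence read before and 20 min after 0.1 nM hNppA.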
# HEK cytotox = kills HEK 293 cells | HEK 293 viability, ATP luminescence (CellTiter-Glo), 48-72 h | actives 6.6% (n = 94,000) | AID 1345083 | Potency, µM (doses to about 115 µM), inactives show at the top dose activity change, negative = cytotoxicity, most hits filed as inhibitors; note: % is set by controls: 0 for no effect and ±100 for the full control effect; nearly all actives have a fitted effect of over 60% in size
#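 250 HEK 293 cells/well; compound by pintool; incubated 48 or 72 hr at 37 degree Celsius; CellTiter-Glo added, 10 min RT, luminescence imaged.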
# 3T3 cytotox = cytotoxic compounds in NIH 3T3 cells; NIH 3T3 viability, CellTiter-Glo ATP luminescence, 48-72 h; Potency, µM (highest dose often 96.7 µM), inactives show top-dose activity change, negative = cytotoxicity, hits mostly inhibitors; actives 4.3% (n = 94,000); AID 1345082; note: % is set by controls: 0 for no effect and ±100 for the full control effect; nearly all actives have a fitted effect of over 55% in size
#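 Cytotoxicity is measured as loss of cellular ATP: NIH 3T3 cells (400/well) are exposed to compound for 48 or 72 hr at 37 °C, then CellTiter-Glo luminescence is imaged after 10 min at room temperature.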
# FLuc inh-1 = Photinus pyralis luciferase inhibition. P08659. purified P. pyralis luciferase, luminescence, biochemical. Potency, µM (highest dose often 115 µM), usual class: inhibitors. actives 2.5% (n = 76,000). AID 1347043; note: % is set by controls: 0 for no effect and ±100 for the full control effect; nearly all actives have a fitted effect of over 65% in size
#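 Cell-free enzyme assay, 10nM P. pyralis luciferase, luciferin and ATP each at 10uM. Inhibition profiled over a 6-point titration, read as luminescence.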
# FLuc SDR -ATP = binders stabilizing firefly luciferase, without ATP; shares compounds with FLuc inh-1; Purified FLuc-C-HiBiT, Nano-Glo HiBiT luminescence, no ATP; Potency, µM (titrated, usually from 32.7 µM), without a hit: top-dose activation (signal gain), usual class: activators; actives 7.8% (n = 1,300); note: nearly all actives have a fitted effect of over 55% in size
# FLuc SDR ATP = binders stabilizing firefly luciferase, plus ATP. shares compounds with FLuc inh-1. purified FLuc-C-HiBiT + ATP, HiBiT complementation luminescence. Potency, µM (series often up to 32.7 µM), for inactives: at the highest dose activation (gain of signal), hits mostly activators. actives 8.7% (n = 1,300). AID 1963319;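 note: signal reports ligand binding via conformational change of the enzyme rather than luciferase catalysis; % of control where 0% means no effect; nearly all actives have a fitted effect of over 55% in size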
# FLuc inh-2 = inhibitors of firefly luciferase enzymatic activity. purified FLuc-C-HiBiT enzyme, luciferin luminescence. AID 1963320. actives 42% (n = 1,300). Potency, µM (doses to about 32.7 µM), for inactives: top-dose activity change, negative = inhibition, usual class: inhibitors. shares compounds with FLuc inh-1; note: % is set by controls: 0 for no effect and ±100 for the full control effect; nearly all actives have a fitted effect of over 70% in size
# The depositor's hits bear a star; i = inactive; ? = inconclusive; . = not tested or not shown; [ ] = remark or other dose. Unless noted, calls come from the whole dose curve; as a rule, active = well fitted curve in the direction sought with a large enough effect; inconclusive = small, poorly fitted or top-dose-only effect, or another doubt; inactive = no such curve, though single readings can be large; an effect the other way counts as inactive or inconclusive. Potency is the fitted concentration of half-maximal effect.
SMILES,hNpr1 antagonist,HEK cytotox,3T3 cytotox,FLuc inh-1,FLuc SDR -ATP,FLuc SDR ATP,FLuc inh-2
COCCn1c(=O)c(C(=O)NCCc2ccccc2F)nc2cccnc21,.,-14%,-23%,.,.,.,.
COc1ccc(-c2nc3cc(F)ccc3s2)cc1OC,.,.,.,.,20%[3.62 µM],14%[3.62 µM],?
CCC(=O)Nc1cnc(-c2ccc(C)cc2)nc1,?,11%,2%,3.2µM*,?,?,8.8µM*
COc1cccc(C(=O)N2CCCCCC2c2nnc(-c3ccccc3)o2)c1 (stereo not given),.,?,-32%,.,.,.,.
Cc1ccc(-c2cc3c(=O)n(CCNC(=O)c4nn(C)c5ccccc45)ccn3n2)c(C)c1,-24%,?,?,1.4µM*,?,?,1.6µM*
Oc1cc(-c2nc3ccccc3s2)cc2c1OCCN(Cc1cccn1-c1ncccn1)C2,.,.,.,.,10%,7%,-13%
C[C@H](C(=O)N1CCCC1)C1CC[C@@]2(C)Cc3sc(-c4ccccc4)nc3[C@@H](C)[C@@H]2[C@H]1O (stereo not given in full),?,45µM*,?,8.9µM*,3.1µM*,2.2µM*,2µM*
CSc1ccc(C(=O)Nc2ccc(-c3nc4ccccc4s3)c(O)c2)cc1,.,.,.,.,11%,11%,-2%
COCCCNC(=O)c1ccc2nnc(-c3ccc(OC(F)(F)F)cc3)n2c1,.,-22%,-29%,.,.,.,.
O=C(c1cc(-c2ccc(F)cc2)nc2ccccc12)N1CCC(Cc2nncn2CC2CC2)CC1,-21%,45µM*,?,13µM*,?,21%,8.8µM*
O=C(Nc1ccc2ncnc(N3CCCCC3)c2c1)c1ccccc1Cl,-16%,?,?,i,.,.,.
CN(CCCc1nccn1C)C(=O)[C@H]1CCC[C@H](O)C1,0%,-4%,0%,i,.,.,.
COc1ccc(CNC(=O)c2cc3n(n2)CC(c2ccc(Cl)cc2)OC3)c(OC)c1 (stereo not given),-15%,?,?,i,.,.,.
O=C(Nc1ccc([C@H]2OCC(=O)N(C3CCOCC3)[C@@H]2CO)cc1)c1ccc(C(F)(F)F)cc1,0%,-5%,-18%,10µM*,?,15%,?
COc1cccc(C(=O)NCCn2ccn3nc(-c4ccc(C)cc4C)cc3c2=O)c1OC,-5%,?,?,5.6µM*,31%,19%,9.9µM*
Cc1ncsc1CN1CCCCCCN(C)C(=O)[C@@H]2CCC[C@@H]21,0%,i,2%,i,.,.,.
COc1ccc(-c2nc(C3CC3)nc3c2CCN(Cc2ccc(NC(C)=O)cc2)CC3)cc1,.,?,-26%,.,.,.,.
COc1ccccc1CN1Cc2cc(NC(=O)c3ccc(C#N)cc3)ccc2OC(C)C1=O (stereo not given),-20%,?,?,i,.,.,.
CC(C)NC(=O)NC1CCN(C(=O)c2ccc(-c3cccs3)cc2)CC1,.,-1%,?,.,.,.,.
Cn1ccnc1CN1CCN(c2nccc(-c3ccccn3)n2)CC1,6%,4%,-4%,i,.,.,.
O=C(Nc1ccc(F)c(F)c1)C1CCN(C(=O)c2ncn3c2COC(c2ccccc2)C3)CC1 (stereo not given),?,-3%,-2%,1µM*,12%,0.56µM*,0.99µM*
Fc1ccccc1-c1noc(-c2nc(-c3ccccc3F)no2)n1,3%,-6%,i,i,.,.,.
Cc1ccc2nc(-c3ccc(NC(=O)c4ccc(S(C)(=O)=O)cc4)cc3)sc2c1,.,.,.,.,13%,8%,-1%
Cc1nn2c(c1-c1cccnc1N1CCOCC1)N(C(=O)Cc1ccc(Cl)cc1)CCC2,1%,?,?,i,.,.,.
COc1ccc(-c2noc([C@@H]3C[C@@H](O)CN3Cc3cc4ccccc4o3)n2)cc1,?,-11%[172 µM],-9%[174 µM],5µM*,18%[49.3 µM],?,16µM*
SMILES,hNpr1 antagonist,HEK cytotox,3T3 cytotox,FLuc inh-1,FLuc SDR -ATP,FLuc SDR ATP,FLuc inh-2
COc1cccc(Nc2cc3c(cn2)CN(Cc2cccnc2)CCN3)c1,-17%[70.6 µM],?,?,5µM*,?,14%[49.3 µM],?
CCOc1ccc(C(=O)Nc2onc3c2CCCC3)cc1,.,.,.,.,?,7µM*,2µM*
c1ccc(CNc2nc(-c3ccccc3)no2)cc1,?,?,?,14µM*,19%,14%,?
O=C1CC2(CCN(C(=O)C3CCN(C(=O)C4CCCC4)C3)CC2)Oc2ccccc2N1 (stereo not given),.,-31%,-33%,.,.,.,.
CCc1noc(-c2cccn3c(CNC(=O)Cc4ccc(Cl)cc4)nnc23)n1,-10%,?,-28%,i,.,.,.
COc1cccc(CC(=O)N2CCC3(CC2)CC(CC(=O)NCc2ccccc2)CCO3)c1 (stereo not given),.,?,-30%,.,.,.,.
O=C(Nc1ccc(-c2nc3ccccc3s2)c(O)c1)c1ccccc1,.,.,.,.,14%,11%,-2%
Nc1nn(-c2ccccc2)nc1C(=O)OCc1ccccc1,.,.,.,.,13%,10%,-13%
COCC(=O)NC1CCN(Cc2cccc(-c3ccccc3OC)c2)CC1,.,i,-21%,.,.,.,.
COc1ccc(C(=O)N2CCC3(CC2)CCC(O)(CN(C)C)CC3)cn1,.,-4%,-11%,.,.,.,.
COc1cccc(-c2ncc3c(n2)OCCN(Cc2ccc(F)cc2F)C3=O)c1,?,?,?,13µM*,13%[49.3 µM],10%[49.3 µM],?
Cc1cc(C)n(CC(=O)N2CCCCC2C(=O)Nc2ccc(-n3nc(C)cc3C)cc2)n1 (stereo not given),1%,3%,-7%,i,.,.,.
CC(C)c1cnc(N2CCC(COc3ccc4c(cnn4CCC(=O)O)c3)CC2)nc1,1%[70.6 µM],?,?,14µM*,15%[49.3 µM],9%[49.3 µM],?
CC1CCCN1c1ncnc2c1CN(c1ccc(Cl)cc1)C(=O)CN2C (stereo not given),-17%,-12%,-17%,i,.,.,.
Cn1nc(C(=O)N2CCCN(Cc3ccncc3)C(c3ccccc3)CC(=O)NCC2)c2ccccc21 (stereo not given),1%,-14%,-12%,i,.,.,.
CNC(=O)c1cc(C2CC2)nc2c1c(C1CCCN([S+](=O)([O-])C(C)C)C1)nn2C (stereo not given),.,-18%,-16%,.,.,.,.
CSCC(=O)N[C@H]1CCN2C(=O)c3cc(-c4ccc(SC)cc4)ccc3NC(=O)[C@H]12,5%,-8%,-17%,13µM*,23%,15%,?
Cc1c(C(C)NC(=O)c2cc(=O)[nH]c(=O)[nH]2)cnn1-c1cccc2ccccc12 (stereo not given),0%,?,-38%,i,.,.,.
O=C1Nc2ccccc2CN(CC2CC2)C12CCNCC2,.,i,i,.,.,.,.
COc1ccc(-c2noc(-c3ccc(C)cc3Cl)n2)cc1OC,.,.,.,.,20%,12%,?
O=C(NCc1ccccc1)c1ccc2nnc(-c3cccnc3)n2c1,.,2%,-27%,.,.,.,.
Cc1noc(-c2cccn3c(CNC(=O)c4ccc(C(C)(C)C)cc4)nnc23)n1,-21%,?,-30%,7.9µM*,?,?,9.9µM*
CCCc1noc(-c2cn(C3CCN(C(=O)c4cc(F)ccc4F)CC3)nn2)n1,0%,?,?,i,.,.,.
